Reference: ChEMBL document CHEMBL3988442, “University of Dundee, Small-Polar-MMV Screening Library” (2021)
For some assays here: Measured potencies and affinities stand elsewhere.

Legend:
Design in all cases: scale not given: direction of the effect not stated beside the values
[1] = molecular target: Protein translocase subunit SecA (Escherichia coli (strain K12)) (UniProt P10408); assay: Assay to Identify E. coli SecA ATPase Inhibitors; type: functional; conditions: 30 µM
[2] = molecular target: T1, Ubiquitin-activating enzyme e1, putative (Leishmania donovani (strain BPK282A1)) (UniProt E9BSI1); assay: Leishmania donovani Ubiquitin Activating Enzyme (LdE1); type: functional; conditions: 30 µM
T1 sequence (whole entry): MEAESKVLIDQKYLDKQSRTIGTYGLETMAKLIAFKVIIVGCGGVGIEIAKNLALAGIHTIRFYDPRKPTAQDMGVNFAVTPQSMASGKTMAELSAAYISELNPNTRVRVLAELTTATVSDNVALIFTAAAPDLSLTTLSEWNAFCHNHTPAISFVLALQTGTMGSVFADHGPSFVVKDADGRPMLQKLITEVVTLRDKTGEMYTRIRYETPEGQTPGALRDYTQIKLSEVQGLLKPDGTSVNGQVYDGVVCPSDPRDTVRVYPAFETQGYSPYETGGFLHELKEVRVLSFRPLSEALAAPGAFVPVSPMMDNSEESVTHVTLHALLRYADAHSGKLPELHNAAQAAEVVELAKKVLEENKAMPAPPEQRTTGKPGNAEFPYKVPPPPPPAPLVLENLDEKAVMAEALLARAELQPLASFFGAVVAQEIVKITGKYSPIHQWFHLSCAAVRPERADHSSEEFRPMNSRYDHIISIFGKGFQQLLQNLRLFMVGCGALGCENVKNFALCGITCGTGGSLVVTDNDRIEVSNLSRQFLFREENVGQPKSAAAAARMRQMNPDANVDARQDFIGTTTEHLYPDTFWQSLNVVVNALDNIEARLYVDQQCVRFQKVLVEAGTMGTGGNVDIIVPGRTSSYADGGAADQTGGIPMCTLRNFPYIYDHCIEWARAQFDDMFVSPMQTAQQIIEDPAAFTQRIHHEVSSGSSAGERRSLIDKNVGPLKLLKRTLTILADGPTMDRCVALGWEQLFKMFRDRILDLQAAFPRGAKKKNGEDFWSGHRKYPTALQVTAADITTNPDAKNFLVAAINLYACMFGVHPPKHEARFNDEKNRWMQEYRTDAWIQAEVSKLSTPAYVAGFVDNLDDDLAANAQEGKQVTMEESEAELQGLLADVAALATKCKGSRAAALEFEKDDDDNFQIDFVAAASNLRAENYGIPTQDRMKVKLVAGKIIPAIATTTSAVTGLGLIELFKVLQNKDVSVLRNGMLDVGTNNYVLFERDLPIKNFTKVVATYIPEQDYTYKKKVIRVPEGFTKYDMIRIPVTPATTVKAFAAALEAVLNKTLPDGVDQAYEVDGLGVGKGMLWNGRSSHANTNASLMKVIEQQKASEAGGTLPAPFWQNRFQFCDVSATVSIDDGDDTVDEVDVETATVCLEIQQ

[3] = molecular target: AMP-activated protein kinase, AMPK (Homo sapiens) (UniProt P54646+O43741+P54619+Q9UGJ0+Q9Y478+Q13131+Q9UGI9); assay: AMP-dependent Kinase enzyme assay. An in vitro enzyme assay that detects ADP turnover that is directly proportional to AMPK activity. This uses naive AMPK that is activated during the assay with MK-8722; type: functional; conditions: 30 µM
[4] = molecular target: Sialic acid-binding Ig-like lectin 9 (Homo sapiens) (UniProt Q9Y336); assay: Hs-Siglec9 ALPHAscreen SOP 20170721; conditions: 10 µM
Chain of Sialic acid-binding Ig-like lectin 9 (Homo sapiens) (Q9Y336 whole entry): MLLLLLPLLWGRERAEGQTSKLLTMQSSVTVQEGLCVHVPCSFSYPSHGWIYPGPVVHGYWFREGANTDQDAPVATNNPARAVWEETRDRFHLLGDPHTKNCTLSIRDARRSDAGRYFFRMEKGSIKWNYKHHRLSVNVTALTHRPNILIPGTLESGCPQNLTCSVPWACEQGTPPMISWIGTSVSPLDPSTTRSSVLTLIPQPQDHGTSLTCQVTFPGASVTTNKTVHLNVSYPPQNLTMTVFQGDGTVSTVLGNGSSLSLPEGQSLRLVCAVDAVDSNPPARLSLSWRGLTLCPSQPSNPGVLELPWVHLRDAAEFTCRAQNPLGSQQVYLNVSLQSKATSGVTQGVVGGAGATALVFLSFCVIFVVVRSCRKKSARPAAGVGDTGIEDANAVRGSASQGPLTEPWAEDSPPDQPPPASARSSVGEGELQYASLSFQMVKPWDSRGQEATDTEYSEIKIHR

Trypanosoma cruzi = assay: Trypanosoma cruzi phosphomannomutase and mannose-1-phosphate guanylyltransferase assay; type: functional; conditions: 10 µM
[5] = molecular target: T2, Arginase-2, mitochondrial (Homo sapiens) (UniProt P78540); assay: in vitro enzyme assay to detect the production of urea directly proportional to the activity of Arginase II; type: functional; conditions: 33.3 µM; further: in the data most compounds retested in dose-response had high values
T2 sequence (whole entry): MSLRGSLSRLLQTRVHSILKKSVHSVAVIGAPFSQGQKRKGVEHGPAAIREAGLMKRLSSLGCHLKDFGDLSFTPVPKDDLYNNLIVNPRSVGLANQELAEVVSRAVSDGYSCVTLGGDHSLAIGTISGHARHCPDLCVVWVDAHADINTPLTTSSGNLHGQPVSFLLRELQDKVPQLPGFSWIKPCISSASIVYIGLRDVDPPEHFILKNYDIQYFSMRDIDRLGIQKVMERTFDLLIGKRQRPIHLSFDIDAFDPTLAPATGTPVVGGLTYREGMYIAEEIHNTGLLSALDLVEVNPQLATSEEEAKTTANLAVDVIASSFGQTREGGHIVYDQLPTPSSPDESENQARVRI

[6] = molecular target: T3, Proteasome subunit beta (Trypanosoma cruzi) (UniProt O96673); assay: Trypanosoma cruzi proteasome chymotrypsin-like activity (TcProtChymo) assay.; further: in the data most compounds retested in dose-response had high values; type: functional; conditions: 9.37 µM
T3 sequence (whole entry): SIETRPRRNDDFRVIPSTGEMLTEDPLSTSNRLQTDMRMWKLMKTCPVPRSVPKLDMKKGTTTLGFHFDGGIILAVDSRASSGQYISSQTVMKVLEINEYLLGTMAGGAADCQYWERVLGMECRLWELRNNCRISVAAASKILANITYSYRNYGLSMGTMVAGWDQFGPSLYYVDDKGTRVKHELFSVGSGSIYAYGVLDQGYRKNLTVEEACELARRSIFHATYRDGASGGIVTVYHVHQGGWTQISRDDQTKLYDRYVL

Homo sapiens = species on record: Homo sapiens; assay: To identify inhibition of the IFN signalling (Jak-Stat) pathway via expression of an eGFP reporter gene under the control of an IFN-stimulated response element (ISRE) containing MxA promoter.; type: functional; conditions: 30 µM
[7] = molecular target: T4, Tyrosyl-tRNA synthetase, putative (Trypanosoma cruzi (strain CL Brener)) (UniProt Q4DSP6); assay: Trypanosoma cruzi tyrosyl tRNA synthetase (TcYRS) _High Tyrosine SOP; type: functional; conditions: 30 µM; further: in the data most compounds retested in dose-response had high values
T4 sequence (whole entry): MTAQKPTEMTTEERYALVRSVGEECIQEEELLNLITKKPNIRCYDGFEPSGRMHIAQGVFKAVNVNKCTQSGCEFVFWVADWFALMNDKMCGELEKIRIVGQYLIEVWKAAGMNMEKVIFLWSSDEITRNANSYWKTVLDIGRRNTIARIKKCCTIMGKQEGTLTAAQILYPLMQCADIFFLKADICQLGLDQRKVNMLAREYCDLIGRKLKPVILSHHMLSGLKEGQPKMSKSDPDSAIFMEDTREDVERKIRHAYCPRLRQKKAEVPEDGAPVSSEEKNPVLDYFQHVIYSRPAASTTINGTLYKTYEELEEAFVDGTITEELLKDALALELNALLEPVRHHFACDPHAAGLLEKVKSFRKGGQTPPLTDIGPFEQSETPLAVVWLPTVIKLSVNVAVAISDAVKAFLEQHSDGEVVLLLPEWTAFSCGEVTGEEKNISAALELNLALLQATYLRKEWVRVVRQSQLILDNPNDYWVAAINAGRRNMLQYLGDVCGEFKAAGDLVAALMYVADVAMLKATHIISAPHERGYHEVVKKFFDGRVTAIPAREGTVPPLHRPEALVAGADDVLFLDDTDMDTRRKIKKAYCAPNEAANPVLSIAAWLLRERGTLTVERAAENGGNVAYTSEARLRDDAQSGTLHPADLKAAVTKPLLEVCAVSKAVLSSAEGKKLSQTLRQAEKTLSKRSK

[8] = molecular target: T4, Tyrosyl-tRNA synthetase, putative (Trypanosoma cruzi (strain CL Brener)); assay: Trypanosoma cruzi tyrosyl tRNA synthetase (TcYRS) SOP; type: functional; conditions: 30 µM
[9] = molecular target: Chromo domain-containing protein 1 (Saccharomyces cerevisiae (strain ATCC 204508 / S288c) (Baker's yeast)) (UniProt P32657); assay: ScCHD-1 Enzyme Inhibition Assay; type: functional; conditions: 30 µM; further: in the data most compounds retested in dose-response had high values
Chain of Chromo domain-containing protein 1 (Saccharomyces cerevisiae (strain ATCC 204508 / S288c) (Baker's yeast)) (P32657 whole entry, the tested form may be a part): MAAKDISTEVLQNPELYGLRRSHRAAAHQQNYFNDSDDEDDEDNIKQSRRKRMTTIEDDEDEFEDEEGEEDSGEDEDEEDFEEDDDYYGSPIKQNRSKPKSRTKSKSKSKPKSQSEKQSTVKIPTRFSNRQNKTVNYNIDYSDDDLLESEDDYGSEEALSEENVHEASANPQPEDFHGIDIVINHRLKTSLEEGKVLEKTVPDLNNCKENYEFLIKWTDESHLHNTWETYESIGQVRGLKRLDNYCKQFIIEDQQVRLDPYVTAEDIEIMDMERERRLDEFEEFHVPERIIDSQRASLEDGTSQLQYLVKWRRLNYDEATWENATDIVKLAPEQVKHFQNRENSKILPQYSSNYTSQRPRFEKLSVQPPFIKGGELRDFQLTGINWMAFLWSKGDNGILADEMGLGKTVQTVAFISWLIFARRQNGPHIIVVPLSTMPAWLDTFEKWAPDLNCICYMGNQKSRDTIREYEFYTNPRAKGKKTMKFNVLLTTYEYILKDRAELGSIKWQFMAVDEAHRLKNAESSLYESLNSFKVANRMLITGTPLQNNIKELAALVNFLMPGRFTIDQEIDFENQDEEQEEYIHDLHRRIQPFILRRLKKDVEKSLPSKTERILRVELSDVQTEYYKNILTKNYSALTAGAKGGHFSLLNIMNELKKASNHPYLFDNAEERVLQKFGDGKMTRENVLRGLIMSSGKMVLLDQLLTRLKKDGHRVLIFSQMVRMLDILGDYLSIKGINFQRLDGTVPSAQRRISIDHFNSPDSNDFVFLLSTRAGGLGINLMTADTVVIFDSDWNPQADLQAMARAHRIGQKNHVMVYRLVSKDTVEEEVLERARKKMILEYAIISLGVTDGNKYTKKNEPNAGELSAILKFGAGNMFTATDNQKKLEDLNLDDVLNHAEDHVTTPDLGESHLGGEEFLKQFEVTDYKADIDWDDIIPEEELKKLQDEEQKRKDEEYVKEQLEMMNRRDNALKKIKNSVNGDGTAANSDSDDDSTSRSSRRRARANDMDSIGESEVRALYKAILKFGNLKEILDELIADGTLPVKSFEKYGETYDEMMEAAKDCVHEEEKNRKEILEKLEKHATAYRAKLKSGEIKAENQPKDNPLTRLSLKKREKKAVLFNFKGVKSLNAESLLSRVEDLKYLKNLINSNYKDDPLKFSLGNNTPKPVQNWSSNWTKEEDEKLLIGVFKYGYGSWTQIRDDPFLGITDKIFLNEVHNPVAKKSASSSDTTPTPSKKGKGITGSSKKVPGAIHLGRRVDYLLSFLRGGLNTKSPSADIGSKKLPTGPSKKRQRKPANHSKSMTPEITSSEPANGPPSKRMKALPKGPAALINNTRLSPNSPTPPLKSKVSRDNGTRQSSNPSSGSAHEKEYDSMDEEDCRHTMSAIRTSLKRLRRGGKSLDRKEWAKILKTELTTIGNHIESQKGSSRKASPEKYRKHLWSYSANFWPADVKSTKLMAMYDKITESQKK

Chain of Protein translocase subunit SecA (Escherichia coli (strain K12)) (P10408 whole entry): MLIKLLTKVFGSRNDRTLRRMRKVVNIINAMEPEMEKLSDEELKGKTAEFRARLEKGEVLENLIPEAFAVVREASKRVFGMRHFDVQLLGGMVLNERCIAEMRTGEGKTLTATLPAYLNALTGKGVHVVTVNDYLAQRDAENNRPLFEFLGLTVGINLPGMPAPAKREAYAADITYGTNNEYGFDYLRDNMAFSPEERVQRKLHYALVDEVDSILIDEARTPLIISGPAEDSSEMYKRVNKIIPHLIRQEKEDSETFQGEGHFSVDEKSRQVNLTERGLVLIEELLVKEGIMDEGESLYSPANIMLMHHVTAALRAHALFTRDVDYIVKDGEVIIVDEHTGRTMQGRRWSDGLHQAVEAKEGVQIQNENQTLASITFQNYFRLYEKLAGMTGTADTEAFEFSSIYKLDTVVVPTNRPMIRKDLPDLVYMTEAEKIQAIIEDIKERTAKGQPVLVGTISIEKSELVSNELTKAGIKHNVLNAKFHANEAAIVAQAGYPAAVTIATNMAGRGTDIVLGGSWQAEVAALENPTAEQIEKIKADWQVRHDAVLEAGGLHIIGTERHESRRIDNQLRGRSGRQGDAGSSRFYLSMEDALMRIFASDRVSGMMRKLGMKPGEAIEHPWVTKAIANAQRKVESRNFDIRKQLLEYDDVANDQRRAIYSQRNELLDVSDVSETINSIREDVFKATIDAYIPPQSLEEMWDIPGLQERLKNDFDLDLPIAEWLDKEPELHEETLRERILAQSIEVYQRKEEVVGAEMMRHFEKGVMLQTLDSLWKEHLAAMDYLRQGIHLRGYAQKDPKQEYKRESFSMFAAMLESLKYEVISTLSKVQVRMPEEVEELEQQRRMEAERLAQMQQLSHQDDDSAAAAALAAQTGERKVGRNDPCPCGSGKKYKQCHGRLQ

| Structure (SMILES) | Percent Effect [1] [%] | Percent Effect [2] [%] | Percent Effect [3] [%] | Percent Effect [4] [%] | Percent Effect (Trypanosoma cruzi) [%] | Percent Effect [5] [%] | Percent Effect [6] [%] | Percent Effect (Homo sapiens) [%] | Percent Effect [7] [%] | Percent Effect [8] [%] | Percent Effect [9] [%] |
| --- | --- | --- | --- | --- | --- | --- | --- | --- | --- | --- | --- |
| NS(=O)(=O)Cc1ccc(CNC(=O)NCC2CCOC2)cc1 (configuration not stated) | -1.97 | 7.79 | 5.79 | -1.36 | 1.86 | 3.58 | 5.09 | -5.41 | 2.86 | 18.8 | -8.13 |
| Cc1nc(CN2CCc3ncnc(C)c3CC2)cs1 | -4.35 | 0 | 0.161 | 1.66 | 4.99 | 3.5 | 10.3 | -27.4 | 2.16 | 7.69 | 4.23 |
| Cc1nc(-c2ccsc2)ccc1C(=O)NCCC(=O)N1CCCC1 | -5.91 | 13.2 | -2.05 | 5.21 | 6.2 | 1.15 | 3.34 | -2.2 | -1.47 | 9.76 | -11.3 |
| COc1ncccc1NC(=O)N1CCC(CNC(C)=O)CC1 | -3.02 | 5.33 | -2.93 | 4.72 | 3.02 | 3.12 | 7.5 | 20.5 | 4.92 | 13.6 | -8 |
| CCc1nc(NS(=O)(=O)c2ccc(C)cc2Cl)no1 | -5.01 | -2.67 | -2.5 | 11.5 | 4.19 | 1.56 | -1.57 | -10.5 | 2.73 | 6.17 | -1.19 |
| Cn1ncc2c1CCCC2NCc1cnc(-c2ccccc2)nc1 (configuration not stated) | -8.3 | 13.5 | -13.8 | 24.2 | 4.62 | -7.21 | 1.44 | 22.4 | 2.46 | 18.5 | -12.3 |
| Cc1ccc(N2CCCC(N(C)Cc3cc(C)no3)C2)nn1 (configuration not stated) | -0.747 | 5.33 | -6.3 | 43.3 | 5.55 | 23.4 | 19.9 | 0.899 | 6.01 | 11.1 | -17.3 |
| CC(C)S(=O)(=O)N1CCC(c2cc3n(n2)[C@@H](C(F)(F)F)C[C@@H](C)N3)C1 (some centres not stated) | -0.301 | 5.33 | -46.3 | 0.653 | 4.13 | -1.63 | 5.02 | 9.18 | 4.25 | 6.41 | -0.108 |
| CC(C)Nc1nc(N2CCCC2)nc2c1CN(C(C)C)CC2 | 1.43 | -2.67 | -5.03 | 21.2 | 4.63 | -29.6 | 14.7 | -15.2 | 5.21 | -2.5 | -5.55 |
| CNC1CCCN(Cc2noc(C3CC3)n2)C1 (configuration not stated) | 0.64 | -5.41 | -3.33 | -1.4 | -0.193 | -0.476 | 1.9 | -1.86 | 1.59 | 0 | 0.831 |
| Cc1cnn(CC(C)NCc2ccc(S(C)(=O)=O)cc2)c1 (configuration not stated) | -2.77 | 13.9 | -0.525 | 2.13 | -1.74 | -3.23 | 12.3 | 0.644 | 8.33 | 25.3 | -28 |
| O=C(NCC(O)c1ccc(F)c(F)c1)c1cccnc1OCC(F)(F)F (configuration not stated) | -4.25 | 19.2 | 10.1 | 8.21 | 7.94 | -2 | 15.8 | 5.47 | 4.17 | 16.1 | -4.84 |
| CCn1c(N)nc2cc(C(=O)NCCc3ccccc3C)cnc21 | -2.81 | 13.7 | 9.51 | 3.5 | 5.09 | 15 | 22.7 | 20.2 | 5.38 | 17.5 | -12.1 |
| COc1cc2nc3n(c(=O)c2cc1OC)CCN(C(C)=O)CC3 | -1.86 | 4.05 | 9.32 | 3.01 | 0.593 | -1.16 | 5.62 | 11.5 | 1.07 | 11.7 | -1.39 |
| COc1c(CNCc2ccc(C(=O)NC3CC3)cc2)c(C)nn1C | -3.12 | 8.86 | -1.46 | 6.83 | -3.18 | 2.8 | 11 | 9.67 | 1.04 | 12.7 | -6.42 |
| COCc1nc(C(=O)N2CCCC2c2ccccc2C)cs1 (configuration not stated) | -2.11 | 3.8 | 3.68 | 5.3 | 0.513 | -4.09 | 13.2 | 16.4 | 9.38 | 22.8 | -22.3 |
| O=S(=O)(CCNCc1cccc2c1OCCO2)N1CCOCC1 | 0.589 | 10.8 | -8.76 | 1 | -0.965 | -0.476 | 9.14 | 24.3 | 5.82 | 4.88 | -2.36 |
| O=C(NCC(F)(F)F)NC1CCCc2c1cnn2CCO (configuration not stated) | -4.5 | 16 | -9.15 | 18.8 | 5.36 | 12.5 | 12.4 | 7.67 | 2.73 | 16.1 | 105 |
| CC(C)c1nnc(NC(=O)NCc2ccnc(N(C)C)c2)s1 | 0.949 | 8.86 | 3.28 | -0.716 | -2.77 | 8.39 | 15.8 | 30.7 | 1.04 | 7.59 | -17.6 |
| CC(C)(C)n1cc(C(=O)N2CCCN(Cc3cccs3)CC2)cn1 | -1.01 | 5.26 | 3.41 | 2.97 | -3.57 | 3.45 | 9.19 | 14.5 | 1.47 | 9.76 | -2.3 |
| COc1ccc(NC(C)C(=O)NCCc2cccs2)cc1F (configuration not stated) | -7.72 | -2.74 | -49.8 | 6.34 | -3.92 | 0 | 15.3 | 14.2 | -1.07 | -5 | -3.93 |
| CC(C)n1ccc(-c2cc(C(=O)N3CCCC3)c3ccccn23)n1 | 2.31 | 13.5 | 128 | -12.1 | -4.79 | 0.319 | 3.69 | 65.6 | -1.08 | -2.56 | -12 |
